For 110 sequences, binding signal results are on record in article PMC4242493, “Sequence specificity incompletely defines the genome-wide occupancy of Myc”.

The full ranking holds about 33,000 sequences; the median of “normalized occupancy” is about 0.075, and the highest 2% start at about 0.095. The list comes from a sample in which the highest values are over-represented; it also holds similar and randomly drawn sequences.

Chain of MaxL homodimer (P61244 whole entry): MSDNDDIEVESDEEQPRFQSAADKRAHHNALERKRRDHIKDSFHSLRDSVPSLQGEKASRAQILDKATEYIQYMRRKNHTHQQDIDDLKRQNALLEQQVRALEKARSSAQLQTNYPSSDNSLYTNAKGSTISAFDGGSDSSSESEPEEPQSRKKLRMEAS

In this test the target is MaxL homodimer (Homo sapiens, UniProt P61244 1-160). The test is described as follows: universal protein-binding microarray (PBM); PBS-based mixture, 10 nM His-tagged protein dimer, 2% milk, 200 ng/uL BSA, 50 ng/uL salmon testes DNA, 0.02% TX-100; detection with Alexa 488 anti-His antibody;; high values mean tight binding. The conditions noted are these: protein: recombinant; tags: C-terminal His-tag (pET21a); chain copies: 2; dsDNA, one strand shown. The gist of the method:
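Arrays of the 'all 10-mer' universal design (Agilent 4 x 44 K) were exposed to 10 nM His-tagged protein dimer, stained with 10 ng/μL fluorophore-conjugated anti-His antibody and read on a GenePix 4400A to give a fluorescence intensity for each 8-mer. Binding occupancy is each intensity divided by the highest-ranked intensity.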
In the case of AGGGGTGA, the binding signal came to 0.082 normalized occupancy.

For the sequence ACTGCGGA, the binding signal was found to be 0.0741 normalized occupancy. Consider AGGACAAG, for which the binding signal is 0.0738 normalized occupancy. Take ATCATGTA: the binding signal is 0.0811 normalized occupancy. In the case of GCCTACAA it was 0.075 normalized occupancy; in that of GGCGTGAA, 0.0776 normalized occupancy.

Turning to ACTTTACC, the binding signal worked out at 0.0744 normalized occupancy. As to CAGGCCTG, the binding signal is 0.0765 normalized occupancy. AAGCAGTA: the binding signal was determined as 0.0725 normalized occupancy. For CGGGTGCA, the binding signal turned out to be 0.0755 normalized occupancy.

With AGATAATC, the binding signal turned out to be 0.0755 normalized occupancy. Regarding ATGCGTGC, the binding signal was 0.0969 normalized occupancy. CCGTGTGC: the binding signal is 0.0858 normalized occupancy. For CGGCATGC, the binding signal came to 0.109 normalized occupancy. Consider CATACGCG, for which the binding signal was 0.0762 normalized occupancy.

Turning to CAGGGGGA, the binding signal came to 0.0851 normalized occupancy.

Turning to CCGCATCA, the binding signal worked out at 0.0853 normalized occupancy.

On to CATCATGG, for which the binding signal was 0.0895 normalized occupancy.

Regarding CCGCCACC, the binding signal worked out at 0.0762 normalized occupancy. For CACGCGGG, the binding signal turned out to be 0.145 normalized occupancy. In the case of GGGTGGAC it was 0.0796 normalized occupancy. Turning to ACGTGGTG, the binding signal came to 0.1 normalized occupancy. For ATGCCACC, the binding signal worked out at 0.0841 normalized occupancy. On to AATAGAGC, for which the binding signal is 0.0803 normalized occupancy. Regarding CTCGTGCC, the binding signal came out at 0.0909 normalized occupancy.

For the sequence AATAGTAA, the binding signal was 0.0776 normalized occupancy. To CCCATGTA belongs 0.0872 normalized occupancy; to AAATGTAG, 0.0793 normalized occupancy; to ACCACGAT, 0.0936 normalized occupancy. In the case of ACACATTC it was 0.0866 normalized occupancy; in that of AATGCATT, 0.0797 normalized occupancy. As to GTATGATA, the binding signal stood at 0.0877 normalized occupancy. Take GATCACGA: the binding signal amounted to 0.0786 normalized occupancy.

For ACACATCT, the binding signal was 0.0851 normalized occupancy. As to ACGTGGCC, the binding signal turned out to be 0.094 normalized occupancy. Regarding ACTTGGTA, the binding signal was 0.0735 normalized occupancy. Turning to AATGCGGG, the binding signal stood at 0.0799 normalized occupancy. Turning to ACATGGTG, the binding signal is 0.0914 normalized occupancy. With CGCGTTTC, the binding signal turned out to be 0.0778 normalized occupancy. To AGGTGCTC belongs 0.0817 normalized occupancy. Turning to CAACCTAA, the binding signal stood at 0.0744 normalized occupancy. To AGTGCGCC belongs 0.0735 normalized occupancy. On to ACTTTTAT, for which the binding signal came out at 0.0748 normalized occupancy. With TGCCAAAA, the binding signal stood at 0.0792 normalized occupancy. In the case of GATGTTAC, the binding signal is 0.0818 normalized occupancy. For GTACGTGA, the binding signal was 0.078 normalized occupancy. Consider CTTATTAC, for which the binding signal worked out at 0.0796 normalized occupancy.

For the sequence TGCATGCA, the binding signal came out at 0.1 normalized occupancy. Regarding ATGGCACG, the binding signal was determined as 0.0985 normalized occupancy. In the case of GGCATGCC, the binding signal was 0.0932 normalized occupancy. In the case of AATACACG it was 0.0912 normalized occupancy; in that of AGGCGTGG, 0.098 normalized occupancy; in that of TAGCATCA, 0.0821 normalized occupancy.

Regarding ACACATGC, the binding signal was 0.137 normalized occupancy.

As for ACGTGATG, the binding signal turned out to be 0.103 normalized occupancy. In the case of TAGGACTA it was 0.0732 normalized occupancy.

Turning to CAACGCGG, the binding signal amounted to 0.0764 normalized occupancy. Turning to ATCATATC, the binding signal amounted to 0.0861 normalized occupancy. Take ATACGCAG: the binding signal worked out at 0.0734 normalized occupancy. Regarding ATGCGTGG, the binding signal amounted to 0.106 normalized occupancy. Turning to AGGGTCAC, the binding signal stood at 0.0776 normalized occupancy. As for AGTCACAG, the binding signal was 0.0732 normalized occupancy. TGAGAGAA: the binding signal came out at 0.0879 normalized occupancy. With ACGACGTC, the binding signal came to 0.0746 normalized occupancy. Consider ACATGTCC, for which the binding signal amounted to 0.0918 normalized occupancy. As to AACACGGT, the binding signal turned out to be 0.0777 normalized occupancy. In the case of CCACATGG it was 0.227 normalized occupancy; in that of AGATGAGG, 0.0788 normalized occupancy; in that of AACCACCA, 0.0807 normalized occupancy. As for TACGTGAA, the binding signal worked out at 0.0794 normalized occupancy. Take TATGAATA: the binding signal turned out to be 0.0823 normalized occupancy.

Take AAGCACTA: the binding signal stood at 0.0755 normalized occupancy. For the sequence TTCTCAAA, the binding signal came out at 0.0808 normalized occupancy. Regarding AGCATGAG, the binding signal was 0.102 normalized occupancy. For CTTGTAAC, the binding signal is 0.0775 normalized occupancy. As to GCCACCCC, the binding signal was found to be 0.0827 normalized occupancy. In the case of GATGCACC it was 0.0775 normalized occupancy; in that of AAAGCACT, 0.0757 normalized occupancy. To CCGTGCAC belongs 0.0816 normalized occupancy. Take CTATGGGC: the binding signal stood at 0.0769 normalized occupancy. Consider CATGTATC, for which the binding signal was determined as 0.0975 normalized occupancy.

In the case of GACACCCA, the binding signal was 0.0749 normalized occupancy. To AGATTTGC belongs 0.0766 normalized occupancy; to AATGTACA, 0.0818 normalized occupancy; to ATTCCACA, 0.0794 normalized occupancy. CTCGTGGA: the binding signal is 0.103 normalized occupancy. As to AACGTTGG, the binding signal worked out at 0.0767 normalized occupancy.

ACGTGCGA: the binding signal was 0.093 normalized occupancy.

With AATGAACC, the binding signal turned out to be 0.0718 normalized occupancy. In the case of ACTTAAAT it was 0.0746 normalized occupancy. In the case of GATTGCAC it was 0.0761 normalized occupancy; in that of ATTAGTAC, 0.0786 normalized occupancy; in that of AGAGTGGG, 0.0749 normalized occupancy. CCATGCCG: the binding signal is 0.1 normalized occupancy. With CACGCATC, the binding signal turned out to be 0.0962 normalized occupancy.

With GGCGTGAC, the binding signal stood at 0.0927 normalized occupancy. In the case of CCATGTTA, the binding signal came out at 0.0847 normalized occupancy. Take GTTTAGAA: the binding signal came to 0.0757 normalized occupancy.

On to GATCACGC, for which the binding signal came out at 0.0977 normalized occupancy.

In the case of GCATGCGA, the binding signal was 0.119 normalized occupancy.

Turning to AAGCATGC, the binding signal is 0.118 normalized occupancy. Turning to ACATGCCT, the binding signal is 0.0828 normalized occupancy. As to AATTACGG, the binding signal was 0.0744 normalized occupancy.

For the sequence AGGAGATG, the binding signal worked out at 0.0762 normalized occupancy.

Consider AGCGTCGC, for which the binding signal stood at 0.0721 normalized occupancy. As for AGTGCATG, the binding signal is 0.0988 normalized occupancy. Regarding TCAGACGA, the binding signal was 0.0739 normalized occupancy. Consider AAATTGCC, for which the binding signal was determined as 0.0721 normalized occupancy. Turning to ATGGCACA, the binding signal worked out at 0.0786 normalized occupancy. In the case of ACCGCATC, the binding signal is 0.0749 normalized occupancy.
